Assay outcomes (PubChem)
The entries come from a sample that favours hits as a whole.
ST2 inh: inhibitors of human ST2 (IL1RL1) binding to IL-33; Q01638; AlphaLISA ST2-Fc/biotin-IL-33 interaction, 1 h; inhibition, % for hits at 17 µM; actives 2.3% (n = 78,000); AID 1259354; in the data active means inhibition above about 30%
Target sequence (Q01638 whole entry, looked up): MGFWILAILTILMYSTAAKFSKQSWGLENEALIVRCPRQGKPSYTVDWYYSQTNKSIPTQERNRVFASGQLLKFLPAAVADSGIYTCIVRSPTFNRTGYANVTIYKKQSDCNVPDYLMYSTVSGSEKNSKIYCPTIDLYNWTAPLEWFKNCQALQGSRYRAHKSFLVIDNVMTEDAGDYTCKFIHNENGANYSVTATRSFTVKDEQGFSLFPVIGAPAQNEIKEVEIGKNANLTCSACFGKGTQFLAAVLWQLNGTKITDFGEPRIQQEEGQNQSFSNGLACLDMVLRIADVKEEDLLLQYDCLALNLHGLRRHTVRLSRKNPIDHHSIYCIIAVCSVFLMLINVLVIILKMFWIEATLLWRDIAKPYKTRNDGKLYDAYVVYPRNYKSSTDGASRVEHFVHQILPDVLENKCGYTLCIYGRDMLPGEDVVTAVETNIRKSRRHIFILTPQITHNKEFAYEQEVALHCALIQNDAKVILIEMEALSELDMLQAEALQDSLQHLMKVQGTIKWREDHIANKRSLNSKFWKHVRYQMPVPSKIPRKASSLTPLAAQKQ
The depositor's hits bear a star; i = inactive.

SMILES | ST2 inh
CC1=CC(=O)CC2C1(C)CCC(C)C2(C)CC/C(C)=C/C(=O)O (stereo not given) | i
CCc1c(C)nn(CC(=O)NCc2cnn3ccccc23)c1C | i
O=C1OC(c2ccc([N+](=O)[O-])cc2)=N/C1=C\c1ccccc1 | i
COc1ccc(Cc2n[nH]c(=O)c3ccccc23)cc1OC | i
C1=CC[C@H]2CN(Cc3cc4n(n3)CCCNC4)C[C@H]2C1 | i
CCc1ccc(-c2nccn2-c2cccc(NC(C)=O)c2)nc1 | i
CCc1nc(C)c(C(=O)N2CC[C@@H](c3sccc3C)[C@H](O)C2)o1 | i
COc1ccc(Br)cc1/C=C1N=C(/C=C/c2ccccc2OC)OC\1=O | i
COc1ccc(-c2csc(/C(C#N)=C\c3ccc(OC)o3)n2)cc1 | 49.0%*
CCN1CCN(C(=O)CCC2CCN(CC3=CC[C@H]4C[C@@H]3C4(C)C)CC2)CC1 | i
COc1cc(NC(=O)/C=C/c2ccc(Cl)cc2)ccc1NC(=O)c1ccco1 | i
COc1ccccc1C(=O)Nc1ccc(-c2nc3cc(C)ccc3o2)cc1 | i
O=C(O)C(=O)N1C[C@@H]2C[C@H](C1)c1ccc(NS(=O)(=O)c3cccc(C(F)(F)F)c3)c(=O)n1C2 | i
O=C(Nc1ccc(F)cc1F)c1cc(-c2ccc(Br)cc2)on1 | i
C=CCN(CC=C)S(=O)(=O)c1ccc(C(=O)Nc2nc3c(s2)CCCC3)cc1 | i
Cc1ccccc1-c1cccc(C(=O)NC(C)c2cnn(C)c2)c1 (stereo not given) | i
Cc1cc(N(C)C)nc(Nc2ccc(NC(=O)CC3CCCC3)cc2)n1 | i
Cc1cc(=O)[nH]c(NCCNC(=O)CCN2CCCCO2)n1 | i
O=C(N[C@H]1CCC[C@H]1Cc1ccc(F)cc1)C(=O)c1ccco1 | i
N#CC1=C(N)SC(N)=C(C#N)C1c1ccc(Cl)cc1Cl | i
COC[C@H]1CCCN1[C@@H]1[C@H](O)[C@H](CO)O[C@@H]1CNC(=O)NC(C)C | i
COc1ccc(N(CC(=O)Nc2ccc(F)cc2)S(C)(=O)=O)cc1Cl | i
CCCCN1C(=O)S/C(=C\c2cc(C)n(C)c2C)C1=O | 39.0%*
CN(CCCC1CCCO1)C(=O)C1(N)CC1 (stereo not given) | i
CCSc1nc2c(c(=O)n1-c1ccc(F)cc1)SCC2 | i
SMILES | ST2 inh
Cc1nc(C(=O)Nc2ccc3c(c2)OCO3)cc2c1[nH]c1ccccc12 | 30.0%*
Nc1nonc1OCCCNc1ccc([N+](=O)[O-])cc1 | i
O=C(NCc1ccccc1)Nc1ccc(Cl)cc1 | 30.0%*
CCN(CC)CC(O)COc1cc([N+](=O)[O-])ccc1N1CCCC1 (stereo not given) | i
Cc1ccc(-n2c(SCC(=O)Nc3ccccc3F)nc3c(c2=O)SCC3)cc1 | 32.0%*
O=C(O)c1ccc(NC2=CC(=NS(=O)(=O)c3ccccc3)c3ccccc3C2=O)cc1 | 48.0%*
O=S(=O)(NCc1cccnc1)c1cccs1 | i
c1ccc2c3c([nH]c2c1)CN(Cc1ccc2c(c1)OCO2)CC3 | i
COc1ccc(-c2csc(=Nc3ccccc3)n2CCCN(C)C)cc1 | 44.0%*
COc1cccc(C(=O)Nc2cccc(OCc3cc(=O)n4ccc(C)cc4n3)c2)c1 | i
CCc1cnc(C)nc1N1CCCC(C(=O)c2ccc(OC)c(OC)c2)C1 (stereo not given) | i
CCOc1cc(C(=O)Nc2cc(-c3nc4ncccc4o3)ccc2C)cc(OCC)c1OCC | 37.0%*
CCCC(Nc1ncc(C)c(N(C)C)n1)c1nccn1C (stereo not given) | i
CCSc1ncc(CN2CCCC3(CCN(C(=O)C(C)(C)C)C3)C2)cn1 (stereo not given) | i
CCOc1ccc(C(=O)Nc2ccc(Nc3nc(C)cc(Nc4ccc(OC)cc4)n3)cc2)cc1 | 30.0%*
O=Cc1ccc(S(=O)(=O)c2ccc(Cl)cc2)cc1 | i
CN(CCc1ccccn1)[C@H]1[C@@H]2OC[C@@H](O2)[C@@H](NCc2ccc(F)cc2)[C@@H]1O | 32.0%*
COC(=O)c1cc2n(n1)CCN(C(=O)c1ccc(C)[nH]c1=O)C2 | i
O=C(NCCc1ccccc1Cl)c1ccc(NC2=NC3CS(=O)(=O)CC3S2)cc1 (stereo not given) | i
O[C@@H]1C[C@@H](c2nc(-c3ccc(C(F)(F)F)cc3)no2)N(Cc2ccc(-c3ccccn3)cc2)C1 | i
COc1cccc(C2Nc3ccccc3NC3=C2C(=O)CC(c2ccc(F)cc2)C3)c1 (stereo not given) | i
O=C(Nc1nc(-c2cccs2)cs1)c1cc2ccccc2oc1=O | i
CN1CCc2c(sc3c2C(=O)NC(c2ccc(-c4ccc(Cl)c(Cl)c4)o2)N3)C1 (stereo not given) | i
COc1ccc(C(=O)C2CCCN(c3cnc4ccccc4n3)C2)cc1OC (stereo not given) | i
Cc1cc[n+](C2C(c3ccc(Br)cc3)C(C#N)=C([S-])NC2(O)C2CC2)cc1 (stereo not given) | 55.0%*
SMILES | ST2 inh
O=C(Nc1ccc2c(c1)OCO2)c1cc(-c2ccccc2O)on1 | i
Cc1ccc(C(=O)N(C)Cc2ccccc2)cc1[N+](=O)[O-] | i
O=C(C1CCCCN1S(=O)(=O)c1ccc(Cl)cc1)N1CCCCCC1 (stereo not given) | i
Cc1ccc(C2C3=C(Nc4c2c(=O)[nH]c(=O)n4C)c2ccccc2C3=O)cc1 (stereo not given) | 38.0%*
CCCCOc1ccc(OCCCC)c2c1nc(-c1ccccc1NC)c(=O)n2C | 69.0%*
CCOC(=O)c1cnc2ccccc2c1Nc1cccc(C)c1 | i
COc1ccccc1N1CCN(C(=O)Cc2cn(C)c3ccccc23)CC1 | i
O=C(O)CCCC(=O)Nc1ccc(C(=O)O)cc1 | i
O=C(Nc1ccc(Oc2ccccc2)cc1)C1CC1 | i
O=C(O)C1=CC(=C(c2ccc(O)c(C(=O)O)c2)c2ccc(O)c(C(=O)O)c2)C=CC1=O | 89.0%*
CC(C)NC(=O)C1CC(=O)N(C2CCCCCC2)C1 (stereo not given) | i
COc1ccc(NC(=O)N[C@H]2C[C@@H](C(=O)N(C)CC(N)=O)N(C(=O)CSC)C2)cc1 | i
C=CCOc1ccc(/C=C2\C(=O)N(c3ccc(Cl)c(C(=O)O)c3)N=C2C)cc1OC | i
CCn1cc(C(=O)N2CCCCCC2)c(=O)c2cc(S(=O)(=O)N3CCC(C)CC3)ccc21 | i
O=C(Nc1nc(-c2cc3ccccc3oc2=O)cs1)c1cc(=O)c2ccccc2o1 | i
COc1ccc2sc(C)nc2c1 | i
N#Cc1c(N)n(-c2ccc(Cl)cc2)c2nc3ccccc3nc12 | i
Cc1ccc(N=Cc2nc(-c3ccc(Br)cc3)oc2O)c(C)c1 | i
COc1ccccc1NC(=O)c1ccccc1Cl | i
COc1ccc(C=Nc2sc3c(c2C#N)CCC(C)C3)cc1OC (stereo not given) | 39.0%*
Cc1c(C(C)NS(=O)(=O)c2cccnc2)cnn1-c1cccc2ccccc12 (stereo not given) | i
C=CCSc1nnc2c(n1)OC(c1ccncc1)N(C(C)=O)c1ccccc1-2 (stereo not given) | i
CCN(CC1CCN(C2CCN(C)CC2)CC1)C(=O)CCC(=O)c1ccc(OC)cc1 | i
CC1CCC2C(=O)N(CNc3ccc(Br)cc3)C(=O)C2C1 (stereo not given) | i
Cc1ccc(-c2onc3ccc(Cl)cc23)cc1 | 45.0%*
